# Measurements reported in PubChem BioAssay (NCI).
# Compounds without any hit were thinned out: in the full panel of roughly 83,000, 20% have a hit.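 Each cell line was grown in a 96-well plate and treated with one concentration of compound for 48 hours. Values below 10 were considered active.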 Calls of active or inactive are those of the source.
# System: HL-60(TB) leukemia
# Test: NCI-60 one-dose screen, 48 h (100 = growth as untreated, 0 = no growth, -100 = all killed)
# Settings: 10 µM unless noted
row,SMILES,growth
1,NC(=O)/C=C/C(=O)c1c(Cl)cccc1Cl,-21.6% (active)
2,COc1cc(C(=O)c2c(-c3ccccc3)oc3c(OC)cccc23)cc(OC)c1O,3.31% (active)
3,O=[N+]([O-])c1ccc(N/N=C/c2ccccc2O)nc1,0.837% (active)
4,CCCCCCCCCCCCCCCC1=NCC[N+]1(CCO)CCO,44.9% (inactive)
